In PubChem BioAssay (NCI):
About 83,000 compounds went through this panel and 20% of them were active in at least one assay; those are over-represented in the sample as a whole.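 Values shown are percent growth following 48 h exposure of cells in 96-well plates to a single concentration of compound; below 10 was considered active.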 Calls of active or inactive are those of the source.

Legend:
Assay in all cases: NCI-60 one-dose screen, 48 h (100 = growth as untreated, 0 = no growth, -100 = all killed)
Details in all cases: 10 µM unless noted
HCT-15 colon = tested on: HCT-15 colon
HT29 colon = tested on: HT29 colon
SNB-75 CNS = tested on: SNB-75 CNS
SNB-19 CNS = tested on: SNB-19 CNS
U251 CNS = tested on: U251 CNS
PC-3 prostate = tested on: PC-3 prostate
SK-MEL-5 melanoma = tested on: SK-MEL-5 melanoma
UACC-62 melanoma = tested on: UACC-62 melanoma
LOX IMVI melanoma = tested on: LOX IMVI melanoma
SK-MEL-28 melanoma = tested on: SK-MEL-28 melanoma

Measured: growth

CN(CCOc1ccc(C#N)cc1)CCOc1ccc(C#N)cc1
active: SK-MEL-5 melanoma 6.74%
inactive: HCT-15 colon 85.8% | HT29 colon 88.7% | SNB-75 CNS 83.4% | SNB-19 CNS 44.5% | U251 CNS 78% | PC-3 prostate 71.7% | UACC-62 melanoma 73.4% | LOX IMVI melanoma 84.9% | SK-MEL-28 melanoma 94.9%

N#Cc1cnc(NCCc2ccncc2)nc1-n1cnc2ccccc21
inactive: HCT-15 colon 36.8% | HT29 colon 49% | SNB-75 CNS 82.6% | SNB-19 CNS 94.7% | U251 CNS 58.7% | PC-3 prostate 64.1% | SK-MEL-5 melanoma 79.8% | UACC-62 melanoma 48.5% | LOX IMVI melanoma 41.2% | SK-MEL-28 melanoma 80.9%

O=C(Nc1cc(Cl)ccc1O)c1ccc(Nc2ccnc(C(F)(F)F)c2)cc1
inactive: HCT-15 colon 30.9% | HT29 colon 95.5% | SNB-75 CNS 69.2% | SNB-19 CNS 24.6% | U251 CNS 31.7% | PC-3 prostate 14.7% | SK-MEL-5 melanoma 47.1% | UACC-62 melanoma 27.7% | LOX IMVI melanoma 27.8% | SK-MEL-28 melanoma 83.6%

CC1=Nc2cnc(Nc3ccc(OCCN4CCCCC4)cc3)nc2Nc2ccccc21
inactive: HCT-15 colon 27.8% | HT29 colon 50.6% | SNB-19 CNS 87.8% | U251 CNS 76.6% | PC-3 prostate 48.7% | SK-MEL-5 melanoma 69.2% | UACC-62 melanoma 85.7% | LOX IMVI melanoma 47.6% | SK-MEL-28 melanoma 99.3%
active: SNB-75 CNS 9.67%

COc1ccc(-c2nc(/C=C3\SC(=NCc4ccccc4)NC3=O)c3ccccn23)cc1
inactive: SNB-19 CNS 16% | PC-3 prostate 13.7%
active: HCT-15 colon 0.0387% | HT29 colon -70.4% | SNB-75 CNS -46.8% | U251 CNS -43.6% | SK-MEL-5 melanoma -78.4% | UACC-62 melanoma -49.7% | LOX IMVI melanoma -76.4% | SK-MEL-28 melanoma -43.9%

CC(C)CCC[C@@H](C)[C@H]1CC[C@H]2[C@@H]3CC=C4C[C@@H](C(C(=O)O)C(=O)O)CC[C@]4(C)[C@H]3CC[C@]12C
inactive: SNB-19 CNS 18.6%
active: HCT-15 colon -6.36% | HT29 colon -35.1% | SNB-75 CNS -61.1% | U251 CNS -46.8% | PC-3 prostate -5.95% | SK-MEL-5 melanoma -96% | UACC-62 melanoma -53.4% | LOX IMVI melanoma -29.3% | SK-MEL-28 melanoma -49.6%

COc1ccc(-c2nc3c(c(-c4ccccc4)nn3-c3ccccc3)c(-c3ccc(N4CCOCC4)cc3)c2C#N)cc1
inactive: HCT-15 colon 91.4% | HT29 colon 105% | SNB-75 CNS 105% | SNB-19 CNS 103% | U251 CNS 84.8% | PC-3 prostate 101% | SK-MEL-5 melanoma 101% | UACC-62 melanoma 91.1% | LOX IMVI melanoma 92.2% | SK-MEL-28 melanoma 100%

COc1ccc(-c2nnc3n(C)c(=O)c4ccccc4n23)cc1N
active: HT29 colon 4.95% | SNB-75 CNS 7.89%
inactive: HCT-15 colon 27.2% | SNB-19 CNS 31.1% | U251 CNS 23.8% | PC-3 prostate 22.1% | SK-MEL-5 melanoma 11.4% | UACC-62 melanoma 12.9% | LOX IMVI melanoma 37.5% | SK-MEL-28 melanoma 53.6%

COc1ccc(NC(=O)c2sc3nc(C)c(C(=O)/C=C/c4cccc(OC)c4)cc3c2N)cc1
active: HCT-15 colon -12.8% | HT29 colon 1.21% | SNB-19 CNS 8.88% | U251 CNS 1.61% | LOX IMVI melanoma -73.1%
inactive: SNB-75 CNS 11.2% | PC-3 prostate 55.2% | SK-MEL-5 melanoma 71.3% | UACC-62 melanoma 56.6% | SK-MEL-28 melanoma 80.7%

O=C(CCC(=O)N/N=C/c1ccccc1O)N/N=C/c1ccccc1O
inactive: HCT-15 colon 22.5% | HT29 colon 84.1% | SNB-75 CNS 78.6% | SNB-19 CNS 57.9% | U251 CNS 26% | PC-3 prostate 31.1% | SK-MEL-5 melanoma 36.3% | UACC-62 melanoma 24.9% | LOX IMVI melanoma 21% | SK-MEL-28 melanoma 45.2%

N#Cc1nn(-c2cc(=O)[nH]c3ccc(Cl)cc23)c(N)c1C#N
inactive: HCT-15 colon 108% | HT29 colon 101% | SNB-75 CNS 113% | SNB-19 CNS 98.8% | U251 CNS 103% | SK-MEL-5 melanoma 102% | UACC-62 melanoma 81.9% | LOX IMVI melanoma 96.6% | SK-MEL-28 melanoma 104%
active: PC-3 prostate -87.3%

CN1CCN(c2ccc(C(=O)Nc3cccc(C#Cc4cccc5[nH]nc(N)c45)c3)cc2C(F)(F)F)CC1
active: HCT-15 colon -53.9% | HT29 colon -35.9% | SNB-75 CNS -38.2% | SNB-19 CNS -78.4% | U251 CNS -69.1% | PC-3 prostate -75.4% | SK-MEL-5 melanoma -27.8% | UACC-62 melanoma -79.2% | LOX IMVI melanoma -93.8% | SK-MEL-28 melanoma -66.4%

CC(C)c1ccc(NC(=O)Nc2ccc(NC(=O)CCCC(=O)NOCc3ccccc3)cc2)cc1
inactive: HCT-15 colon 99.8% | HT29 colon 79.4% | SNB-75 CNS 80.2% | SNB-19 CNS 91.3% | U251 CNS 85.6% | PC-3 prostate 93.3% | SK-MEL-5 melanoma 83.8% | UACC-62 melanoma 89.2% | LOX IMVI melanoma 82.2% | SK-MEL-28 melanoma 94.4%
